# Data taken from PubChem BioAssay (Tox21).
# “And” between values parts separate entries of the source, which are not always exact repeats. Identical values can stand only once. A number with no mark means an inactive call. Inconclusive results are not listed. Entries that show only a call come without a potency. The source made the active and inactive calls. The call rests on the fitted dose curve.
# Columns and labels:
# [1] = target: Acetylcholinesterase (Homo sapiens) (UniProt P22303); experiment: Acetylcholinesterase (AChE) small molecule antagonists: colormetric cell-based qHTS assay (AID 1347395); further: nearly all actives have a fitted effect of over 30% in size; further: potency means the concentration at half of the fitted maximal effect
# Acetylcholinesterase (Homo sapiens), sequence (P22303 whole entry, looked up): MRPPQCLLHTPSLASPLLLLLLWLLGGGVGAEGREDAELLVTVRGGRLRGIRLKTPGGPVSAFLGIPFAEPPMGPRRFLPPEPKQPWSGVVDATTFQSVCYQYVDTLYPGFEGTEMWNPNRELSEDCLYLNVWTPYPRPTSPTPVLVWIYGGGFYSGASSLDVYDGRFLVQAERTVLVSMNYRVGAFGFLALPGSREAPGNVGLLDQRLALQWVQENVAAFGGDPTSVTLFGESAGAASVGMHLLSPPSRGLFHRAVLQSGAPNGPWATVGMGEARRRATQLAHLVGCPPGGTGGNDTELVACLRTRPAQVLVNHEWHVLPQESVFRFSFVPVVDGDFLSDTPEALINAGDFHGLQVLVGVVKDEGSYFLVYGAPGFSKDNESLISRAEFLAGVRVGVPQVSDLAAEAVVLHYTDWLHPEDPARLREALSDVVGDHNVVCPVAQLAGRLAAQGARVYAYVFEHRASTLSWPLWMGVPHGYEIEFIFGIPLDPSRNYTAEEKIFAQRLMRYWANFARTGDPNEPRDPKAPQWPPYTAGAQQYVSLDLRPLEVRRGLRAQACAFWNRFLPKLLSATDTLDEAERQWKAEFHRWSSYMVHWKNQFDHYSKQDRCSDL
# Method in brief: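 Quantitative HTS in attached SH-SY5Y cells: 30 min compound exposure, then 90 min with acetylthiocholine and DTNB at 37 C; colour from thiocholine reports AChE activity.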
# [2] = target: Acetylcholinesterase (Homo sapiens) (UniProt P22303); experiment: Acetylcholinesterase (AChE) small molecule antagonists: enzyme-based qHTS assay (AID 1347397); details: Potency: AChE enzyme activity inhibition; outcome: AChE enzyme activity inhibition; further: nearly all actives have a fitted effect of over 55% in size; further: potency means the concentration at half of the fitted maximal effect
# Method in brief: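 Colorimetric DTNB read-out of thiocholine released from acetylthiocholine by recombinant human AChE (50 mU/mL as dispensed). Compounds were preincubated 30 min at RT before substrate/DTNB addition, with a 10 min RT reaction.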
# [3] = target: Acetylcholinesterase (Homo sapiens) (UniProt P22303); experiment: Acetylcholinesterase (AChE) small molecule antagonists: fluorescence cell-based qHTS assay (AID 1347398); details: Potency: AChE activity; outcome: AChE activity; further: nearly all actives have a fitted effect of over 50% in size; further: potency means the concentration at half of the fitted maximal effect
# Method in brief: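 SH-SY5Y, 2,000 cells/well, attached overnight; cmpd 30 min 37 C; acetylthiocholine/Thiolite Green cocktail 40 min RT; fluorescence Ex/Em 490/520 nm.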
# [4] = target: Acetylcholinesterase (Homo sapiens) (UniProt P22303); experiment: Acetylcholinesterase (AChE) small molecule antagonists: enzyme-based qHTS assay with human liver microsomes (AID 1347399); details: Potency: qHTS inhibition; outcome: qHTS inhibition; further: nearly all actives have a fitted effect of over 60% in size
# Method in brief: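 Recombinant human AChE (50 mU/mL in the enzyme mix) and human liver microsomes (0.25 mg/mL final) were preincubated with compound and NADPH (0.25 mg/mL final) for 30 min at 37 C. Acetylthiocholine/DTNB was then added; thiocholine was read colorimetrically after 10 min at room temperature.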
SMILES,Potency [1],Potency [2],Potency [3],Potency [4],"activity, negative = inhibition [1]","activity change, negative = inhibition [2]","activity change, negative = inhibition [3]","activity change, negative = inhibition [4]"
O=C1C(N(CO)C(=O)NCO)N(CO)C(=O)N1CO (stereo not given),inactive,inactive,inactive,inactive,–,–,–,–
Nc1ccc2cc(S(=O)(=O)O)ccc2c1,inactive,inactive,inactive,inactive,–,–,–,–
CCCCCCCC/C=C\CCCCCCCC(=O)OC(CO)CO,inactive,inactive,inactive,inactive,–,–,–,–
CCCCN(CCCC)c1ccc(C(=O)c2ccccc2C(=O)O)c(O)c1,inactive,inactive,inactive,inactive,–,–,–,–
CCOC(=O)[C@H](CCc1ccccc1)N[C@@H](C)C(=O)N1C(=O)N(C)C[C@H]1C(=O)O,inactive,inactive,inactive,inactive,–,–,–,–
NNc1nc(-c2ccccc2)cs1,inactive,inactive,inactive,inactive,–,–,–,–
CCCCN(CCCC)C(=O)N(CCCC)CCCC,inactive,inactive,inactive,inactive,–,–,–,–
c1cc(N(CC2CO2)CC2CO2)ccc1Cc1ccc(N(CC2CO2)CC2CO2)cc1 (stereo not given),inactive,inactive,inactive,inactive,–,–,–,–
CCCCNCC,inactive,inactive,inactive,inactive,–,–,–,–
Nc1cc([N+](=O)[O-])ccc1C(=O)O,inactive,inactive,inactive,inactive,–,–,–,–
CC1(C)S[C@@H]2[C@H](NC(=O)COc3ccccc3)C(=O)N2[C@H]1C(=O)O,inactive,inactive,inactive,inactive,–,–,–,–
ICCc1ccccc1,inactive,inactive,inactive,inactive,–,–,–,–
O=C(c1ccccc1)C1(O)CCCCC1,inactive,inactive,inactive,inactive,–,–,–,–
CCCCNC(=O)NS(=O)(=O)c1ccc(N)cc1,inactive,inactive,inactive,inactive,–,–,–,–
CCCc1cc(C(N)=S)ccn1,inactive,inactive,inactive,inactive,–,–,–,–
CC(=O)Nc1ccc(C)cc1C,inactive,inactive,inactive,inactive,–,–,–,–
C=CC(=O)OCCOC(=O)C=C,inactive,inactive,inactive,inactive,–,–,–,–
Cc1cc(C)cc(N)c1,inactive,inactive,inactive,inactive,–,–,–,–
CCCCCCCCCCCCCC(=O)O,inactive,inactive,inactive,inactive,–,–,–,–
COC(C)(C)CCCC(C)CC=O (stereo not given),inactive,inactive,inactive,inactive,–,–,–,–

SMILES,Potency [1],Potency [2],Potency [3],Potency [4],"activity, negative = inhibition [1]","activity change, negative = inhibition [2]","activity change, negative = inhibition [3]","activity change, negative = inhibition [4]"
CCOC(=O)C1=C(C)NC(C)=C(C(=O)OCC)C1c1ccccc1/C=C/C(=O)OC(C)(C)C,inactive,inactive,inactive,inactive,–,–,–,–
O=c1c(O)c(O)c1=O,inactive,inactive,inactive,inactive,–,–,–,–
Nc1nc2ccc(OC(F)(F)F)cc2s1,inactive,inactive,inactive,inactive,–,–,–,–
CCCCNC(N)=O,inactive,inactive,inactive,inactive,–,–,–,–
c1cc(N(CC2CO2)CC2CO2)ccc1OCC1CO1 (stereo not given),inactive,inactive,inactive,inactive,–,–,–,–
Cc1ccsc1C(=CCCN1CCC[C@@H](C(=O)O)C1)c1sccc1C,inactive,inactive,inactive,inactive,–,–,–,–
C=C(C)C(=O)OCC(C)O (stereo not given),inactive,inactive,inactive,inactive,–,–,–,–
CCCCc1ccc(Cl)cc1,inactive,inactive,inactive,inactive,–,–,–,–
CCC(C)(C)C,inactive,inactive,inactive,inactive,–,–,–,–
C=C(C#N)C(=O)OCC,inactive,inactive,inactive,inactive,–,–,–,–
OCCOc1ccc(OCCO)cc1,inactive,inactive,inactive,inactive,–,–,–,–
CC(CCC(=O)O)C(=O)O (stereo not given),inactive,inactive,inactive,inactive,–,–,–,–
OC1CCCc2ccccc21 (stereo not given),inactive,inactive,inactive,inactive,–,–,–,–
Oc1cccc2[nH]ccc12,inactive,inactive,inactive,inactive,–,–,–,–
C=CCCCCCCCCCCCCCCCC,–,–,–,–,2.13% [at 10.5 µM],-0.28% [at 10.5 µM],3.23% [at 10.5 µM],-0.261% [at 10.5 µM]
CC(=O)[C@H]1CC[C@H]2[C@@H]3CC=C4C[C@@H](O)CC[C@]4(C)[C@H]3CC[C@]12C,inactive,inactive,inactive,inactive,–,–,–,–
C=C1C(=C/C=C2\CCC[C@]3(C)[C@@H]([C@H](C)/C=C/[C@@H](O)C4CC4)CC[C@@H]23)C[C@@H](O)C[C@@H]1O,inactive,inactive,inactive,inactive,–,–,–,–
CC(=O)OCCN(CCOC(C)=O)c1ccc(N=Nc2ccc([N+](=O)[O-])cc2C#N)cc1,inactive,inactive,inactive,inactive,–,–,–,–
COC(C)(OC)OC,inactive,inactive,inactive,inactive,–,–,–,–
N[C@@H](CCC(=O)Nc1ccc([N+](=O)[O-])cc1)C(=O)O,inactive,inactive,inactive,inactive,–,–,–,–

SMILES,Potency [1],Potency [2],Potency [3],Potency [4],"activity, negative = inhibition [1]","activity change, negative = inhibition [2]","activity change, negative = inhibition [3]","activity change, negative = inhibition [4]"
OCC#CCO,inactive,inactive,inactive,inactive,–,–,–,–
C1CC(COCC2CO2)CCC1COCC1CO1 (stereo not given),inactive,inactive,inactive,inactive,–,–,–,–
O=C(OCC1CCC2OC2C1)C1CCC2OC2C1 (stereo not given),inactive,inactive,inactive,inactive,–,–,–,–
C=CCCCCCCCCC=O,inactive,inactive,inactive,inactive,–,–,–,–
O=C(CCCCCCCCC#CI)Oc1ccccc1,inactive,inactive,inactive,inactive,–,–,–,–
Cc1cccc(S(=O)(=O)O)c1C,inactive,inactive,inactive,inactive,–,–,–,–
CCCNCCC,inactive,inactive,inactive,inactive,–,–,–,–
CCCCCC/C(C=O)=C\c1ccccc1,inactive,inactive,inactive,inactive,–,–,–,–
Oc1ccc(Cc2ccccc2O)cc1,inactive,inactive,inactive,inactive,–,–,–,–
O=c1[nH]c2cc(C(F)(F)F)c(N3CCOCC3)cc2n(CP(=O)(O)O)c1=O,inactive,inactive,inactive,inactive,–,–,–,–
O=C(O)CS,inactive,inactive,inactive,inactive,–,–,–,–
CCCOC(C)=O,inactive,inactive,inactive,inactive,–,–,–,–
N=C(N)c1ccc(OCCCCCOc2ccc(C(=N)N)cc2)cc1,35.4 µM (active) and 30.3 µM (active) and 17.4 µM (active),53.9 µM (active),22.4 µM (active) and 27 µM (active),inactive,–,–,–,–
CC(=O)OCC=C(C)C,inactive,inactive,inactive,inactive,–,–,–,–
NS(=O)(=O)c1cc(-c2nn[nH]n2)c(NCc2cccs2)cc1Cl,inactive,inactive,inactive,inactive,–,–,–,–
O=C(O)c1cccc(C(=O)O)n1,inactive,inactive,inactive,inactive,–,–,–,–
Cc1cc(N)n(-c2ccccc2)n1,inactive,inactive,inactive,inactive,–,–,–,–
NC(=O)N/N=C/c1ccc([N+](=O)[O-])o1,inactive,inactive,inactive,inactive,–,–,–,–
COc1cccc(O)c1,inactive,inactive,inactive,inactive,–,–,–,–
Oc1cccc2cc3cccc(O)c3c(O)c12,inactive,inactive,inactive,inactive,–,–,–,–
